# Assay results published in the supplement of paper PMC11417369.
# In all, about 25,000 sequences were measured (“ln(normalized median fluorescence intensity)”: median about 6.7, highest 2% from about 10 on). Shown is part of a subset that was picked to be rich in the highest values.
# Test system: PfHDP1 homeodomain (GST-tagged)
# Assay: gcPBM binding intensity (ln(normalized median fluorescence intensity)); higher = stronger DNA binding
# Method in brief: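 Alexa488 anti-GST antibody, scanned at 488 nm, detected GST-tagged P. falciparum DNA-binding domains that had been expressed in E. coli and incubated for 1 h on an Agilent 4 × 180k array. The array carried primer-extended double-stranded 36-bp intergenic genomic probes and negative controls. Binding intensity is the highest Masliner-normalised natural-log median intensity across replicate spots of either orientation of each probe.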
row,Sequence,gcPBM binding intensity (ln)
1,TTAATATATTATCTGGTGCATAAACACGTTATACCT,10.6
2,AGGATATAAAGTTGTGCATGTCAAGTGCACCGTATT [TGCATGCA_site451],10.2
3,TTATCACATTATTGCACACACATAAAGAAAAAAATA [CACACA_site2841],9.63
4,TGGAGGTCAGTTCACAGTACCCAGGAAATCTACGGA [XGTACX_site1995],5.93
5,TATTAATTATAAGATGCATGTGCAAAAATATGTTCC [TGCATGCA_site51],10.2
6,TCCTATATCACAAATGTGCACAGAAAAAAAAAATAT,11
7,TACCCTTGCATGTAGGTGCAATTTTTTTTTTTTTTT,9.32
8,TTCATATAATTCATCTGTACATATTGATAGTATGCA [XGTACX_site6386],6.29
9,ATAACATGAACATATGTTACACAAACATACATACAT [XGTACX_negctrl_site365],6.77
10,TACACCCATAGACACACACACACGCATAAAAAAAAA [CACACA_site8428],6.85
11,GAAAACGTTTGAAGTTGTACATATGTATAAAAAGAA [XGTACX_site2304],7.74
12,TCAAAAAAAAAAAAAAAAAAAAAAAAAAAAAAAAAA [CACACA_negctrl_site1753],5.92
13,ATTATTACTTTTTGAGTGCACATACACACAGACATA,10
14,TTTAATTATTAAATGGTGCACTTGAAATATAAAAAT,10.1
15,TATTTTATCATTTGCACACGCACACCCACATAAAAA [CACACA_site354],10.5
16,TCTTTTTTAATATAATATATTTTTATTAAGTAAATC [TGCATGCA_negctrl_site408],6.2
17,TTTTTTAATATATTATTATAAATATTTTTTATGTGT [GTGCAC_negctrl_site712],6.46
18,AAAGAAAGAAAGAAAAGTACTTAAACTTTTAAAAAT [XGTACX_site8531],6.03
19,TTTTGTACAAAAATAATGCACACTATATCAAGTTTT [CACACA_site3595],10.4
20,AATATTTTTTTTTAAACATGCATATTTGCATTACCC [TGCATGCA_site437],8.67
21,ATATAATTACATTGATGTACACGAAATGATTAACAT [XGTACX_site5183],6.43
22,TAATATATCTATAATACACACTATTCTAATCACATA [CACACA_site6731],6.49
23,TATATATATATATATGCACACATTTATACAATTTTA [CACACA_site2986],10.2
24,TATAAATTAAAATGTGTGCACTAAATTGAAATAGAA,10.6

row,Sequence,gcPBM binding intensity (ln)
1,GAATAAATATTAAATGTGCACTTGAATAGATGTAAA,9.88
2,TAAAATAGAAATATATGTACATATATATATGTATAT [XGTACX_site4134],6.4
3,TGTAGAAATGGGTGCACACACATATATAATATATAT [CACACA_site2507],10.7
4,TTTTTTTTTTTATGTGCACACAAAAGATGCTTATAT [CACACA_site2347],10.7
5,TATGAATATTGCATGTGTACCTATTATCCTTTTAAA [XGTACX_site4311],6.95
6,AATATACAAAATAAATAAAATATATATATATATATA [CACACA_negctrl_site216],9.24
7,ATATATATAAAATGTTGTACATATATATAAATAATA [XGTACX_site1661],6.15
8,AAAAAAAAAAAAAGCACACACACATATGTGTATATA [CACACA_site8225],6.86
9,TATTTTGTATTCATTTGTCACATATAATAGATAGGA [TGCATGCA_negctrl_site9],6.82
10,TTTGTTCTTTTTGAAGTGCACTGAAATATAACAAAA,10.9
11,AAAAATTAAATAAATTTACACACTAATAATTACATA [CACACA_site8260],6.3
12,GAATAAAAAATATATGTGCACATATAAACTTAAAAT [GTGCAC_site9554],10.7
13,TTATGGTGCATGAAATCACACATTGATATATATGCT [CACACA_site5352],8.81
14,TATGTATAAATATATGCACACATATATATATTTATA [CACACA_site9150],9.35
15,ATATATATATTAATTACACACAAAAAAAAAAAAAAA [CACACA_site1165],7.49
16,AATATATTTGTGTATGTGCGCAGTGTGTAATTTATT [GTGCAC_site9765],7.92
17,TTTATAGTTTTTAATAGTACACATATTTTTAAGTAT [XGTACX_site5498],6.38
18,AACAAATAAAAAAAAATAAAAATAAAAATAAAAAAA [XGTACX_negctrl_site451],6.36
19,ACTTTTTTGAACAACGTGCACGTATTCATAACAAAA,10.6
20,TCATATTATAAATAAATAAATAAATATATATATATA [CACACA_negctrl_site577],8.76
21,ATATATTTATTTTGTGCACACAACGCAAACCTTTTA [CACACA_site3508],11.3
22,AAAAAAAAAAGACACACACACAAAAAAAGATATATA [CACACA_site6645],6.58
23,ATATATATATATAAATGTACATTTTTCAATAGTTTT [XGTACX_site7449],8.98
24,TTTTTATATAACCTTCTTAATTCTTTTTTTTTTTTT [XGTACX_negctrl_site591],6.16
